Reference: ChEMBL document CHEMBL3988442, “University of Dundee, Small-Polar-MMV Screening Library” (2021)

system: Trypanosoma cruzi; test: Trypanosoma cruzi phosphomannomutase and mannose-1-phosphate guanylyltransferase assay; assay type: functional; design: scale not given: direction of the effect not stated beside the values; conditions: 10 µM

Structure (SMILES)	Percent Effect
COc1ccc(CCN2CCCC(CN(C)Cc3ccc(C)o3)C2)cc1 (stereo not drawn)	5.18%
CC(C)(C(=O)NCC(N)=O)c1ccccc1F	-3.98%
COc1cc(C)c(C(C)NC(=O)Nc2nnc(C)s2)cc1OC (stereo not drawn)	7.72%
Cc1ccc(CN2CC[C@H]3[C@@H]2CCC(=O)N3CCN2CCCC2)s1	-8.27%
CS(=O)(=O)NC[C@@H]1OC[C@H]2CN(C(=O)c3ccc[nH]3)CC[C@H]21	-18.5%
CC(C)OCCCNC(=O)CN1CCC(N2CCN(C)C2=O)CC1	4.82%
O=C(Cn1nc(-c2ccc(F)cc2)oc1=O)Nc1ccccc1	3.01%
CNS(=O)(=O)c1cccc(C(C)NCc2nccn2C(C)C)c1 (stereo not drawn)	-0.781%
Cc1cc(C)n(CC2CCCN2C(=O)c2cccc3[nH]ncc23)n1 (stereo not drawn)	7.89%
CC1CCCN(Cc2c(C3CCOCC3)[nH]c3ncccc23)C1 (stereo not drawn)	0.198%
CCCc1nc(CN2CCOC(CNc3cccnn3)C2)cs1 (stereo not drawn)	-0.849%
CN(C)C(=O)C1CN(Cc2c[nH]cn2)CCN(C2CCOCC2)C1 (stereo not drawn)	0.198%
CC(Oc1ccccc1C(F)(F)F)C(=O)NCC(N)=O (stereo not drawn)	4.3%
CCn1cc(CN(C)S(=O)(=O)c2ccc(Cl)cc2)cn1	-1.97%
Cc1cnn(CC2CCCCN2C(=O)CN(C)C2CC2)c1 (stereo not drawn)	-0.103%
Cc1ccc(NC2CCN(C(=O)Cc3cccc(F)c3)CC2)nn1	7.83%
O=C(NCCCN1CCOCC1)c1cc(-c2ccco2)[nH]n1	-0.794%
CCc1ccc(S(=O)(=O)Nc2cc(C(=O)O)c(F)cc2F)s1	9.99%
O=C(Nc1ccc(F)cc1)N1C[C@H]2CC[C@@H]1CN(Cc1cccnc1)C2	-2.15%
CCC(C)NC(=O)Nc1ccc(CN2CCOC2=O)cc1 (stereo not drawn)	-5.15%

Structure (SMILES)	Percent Effect
Cc1cnc2c(S(=O)(=O)NCC3CCS(=O)(=O)C3)cccc2c1 (stereo not drawn)	6.26%
Cn1ncc2c(=O)[nH]c(CN3CCCC3CC3CCCCC3)nc21 (stereo not drawn)	3.83%
COc1cc(CNC(=O)c2c(C)noc2C(C)C)ccn1	3.75%
Cc1nc(C)n(CC2CN(CCc3ccncc3)CCO2)n1 (stereo not drawn)	0.979%
Nc1cc2c(nn1)CCN(C(=O)c1cccc3c1OCCO3)C2	8.24%
COc1cccc(CN2CCCCCC2c2cccs2)c1O (stereo not drawn)	-3.65%
CC(C)c1cc(NC(=O)CN2CCc3ccccc3C2)on1	5.99%
Cc1cc(C[C@@H]2COC[C@H]2NCc2ccc(Br)s2)on1	-2.77%
Cn1nc(C2CN(C(=O)c3cscn3)C2)c2nccnc21	1.38%
Cc1cc(C)n(CC(=O)N2CCC(NS(=O)(=O)c3ccccc3)CC2)n1	-1.32%
Cc1ccccc1C(=O)CN1C(=O)c2ccccc2CS1(=O)=O	-5.41%
CCCS(=O)(=O)N1CCC(NC(=O)c2ccc(Cl)s2)CC1	5.16%
COCC(c1cccc(C(F)(F)F)c1)N(C)C(=O)c1cc(C)n[nH]1 (stereo not drawn)	-3.01%
Cc1nn(C)c(C)c1CCC(=O)N1CCCC1Cn1cccn1 (stereo not drawn)	-3.52%
CN(Cc1ccc(F)cc1)C(=O)NCc1nnc2n1CCCCC2	10.5%
Cc1cc(CN2CCN(C(=O)NCc3nc(C)cs3)CC2)on1	-4.95%
COCCOc1ccc(NC(=O)C2CC(=O)N(C)C2)cn1 (stereo not drawn)	-5.95%
Cc1cnn(CC2CCCN2C(=O)CCc2nc3ccccc3[nH]2)c1 (stereo not drawn)	4.82%
CCN(CC)C(=O)c1ccc(-c2ccsc2)nc1C	-4.37%

biological target: T1, Arginase-2, mitochondrial (Homo sapiens) (UniProt P78540); test: in vitro enzyme assay to detect the production of urea directly proportional to the activity of Arginase II; assay type: functional; design: scale not given: in the data most compounds retested in dose-response had high values; conditions: 33.3 µM
T1 sequence (whole entry): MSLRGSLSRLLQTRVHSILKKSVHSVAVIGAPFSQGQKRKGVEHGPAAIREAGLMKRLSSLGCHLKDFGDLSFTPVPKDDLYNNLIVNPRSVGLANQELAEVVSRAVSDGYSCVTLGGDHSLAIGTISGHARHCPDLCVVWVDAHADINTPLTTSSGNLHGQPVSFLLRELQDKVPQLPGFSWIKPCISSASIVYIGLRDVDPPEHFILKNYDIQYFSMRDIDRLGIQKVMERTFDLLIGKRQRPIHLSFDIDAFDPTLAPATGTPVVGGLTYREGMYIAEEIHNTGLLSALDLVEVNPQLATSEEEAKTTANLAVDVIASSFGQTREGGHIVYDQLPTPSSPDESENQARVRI

Structure (SMILES)	Percent Effect
COc1ccc(CCN2CCCC(CN(C)Cc3ccc(C)o3)C2)cc1 (stereo not drawn)	4.71%
CC(C)(C(=O)NCC(N)=O)c1ccccc1F	-17.7%
COc1cc(C)c(C(C)NC(=O)Nc2nnc(C)s2)cc1OC (stereo not drawn)	1.24%
Cc1ccc(CN2CC[C@H]3[C@@H]2CCC(=O)N3CCN2CCCC2)s1	-3.03%
CS(=O)(=O)NC[C@@H]1OC[C@H]2CN(C(=O)c3ccc[nH]3)CC[C@H]21	-44.3%
CC(C)OCCCNC(=O)CN1CCC(N2CCN(C)C2=O)CC1	-1.9%
O=C(Cn1nc(-c2ccc(F)cc2)oc1=O)Nc1ccccc1	-2.3%
CNS(=O)(=O)c1cccc(C(C)NCc2nccn2C(C)C)c1 (stereo not drawn)	16.2%
Cc1cc(C)n(CC2CCCN2C(=O)c2cccc3[nH]ncc23)n1 (stereo not drawn)	-2.77%
CC1CCCN(Cc2c(C3CCOCC3)[nH]c3ncccc23)C1 (stereo not drawn)	-6.26%
CCCc1nc(CN2CCOC(CNc3cccnn3)C2)cs1 (stereo not drawn)	-5.61%
CN(C)C(=O)C1CN(Cc2c[nH]cn2)CCN(C2CCOCC2)C1 (stereo not drawn)	8.12%
CC(Oc1ccccc1C(F)(F)F)C(=O)NCC(N)=O (stereo not drawn)	-1.67%
CCn1cc(CN(C)S(=O)(=O)c2ccc(Cl)cc2)cn1	-10%
Cc1cnn(CC2CCCCN2C(=O)CN(C)C2CC2)c1 (stereo not drawn)	-1.94%
Cc1ccc(NC2CCN(C(=O)Cc3cccc(F)c3)CC2)nn1	-12%
O=C(NCCCN1CCOCC1)c1cc(-c2ccco2)[nH]n1	2.4%
CCc1ccc(S(=O)(=O)Nc2cc(C(=O)O)c(F)cc2F)s1	1.08%
O=C(Nc1ccc(F)cc1)N1C[C@H]2CC[C@@H]1CN(Cc1cccnc1)C2	4.54%
CCC(C)NC(=O)Nc1ccc(CN2CCOC2=O)cc1 (stereo not drawn)	0%

Structure (SMILES)	Percent Effect
Cc1cnc2c(S(=O)(=O)NCC3CCS(=O)(=O)C3)cccc2c1 (stereo not drawn)	3.24%
Cn1ncc2c(=O)[nH]c(CN3CCCC3CC3CCCCC3)nc21 (stereo not drawn)	0.719%
COc1cc(CNC(=O)c2c(C)noc2C(C)C)ccn1	3.92%
Cc1nc(C)n(CC2CN(CCc3ccncc3)CCO2)n1 (stereo not drawn)	3.64%
Nc1cc2c(nn1)CCN(C(=O)c1cccc3c1OCCO3)C2	0.356%
COc1cccc(CN2CCCCCC2c2cccs2)c1O (stereo not drawn)	4.52%
CC(C)c1cc(NC(=O)CN2CCc3ccccc3C2)on1	-2.85%
Cc1cc(C[C@@H]2COC[C@H]2NCc2ccc(Br)s2)on1	-7.19%
Cn1nc(C2CN(C(=O)c3cscn3)C2)c2nccnc21	2.55%
Cc1cc(C)n(CC(=O)N2CCC(NS(=O)(=O)c3ccccc3)CC2)n1	0.383%
Cc1ccccc1C(=O)CN1C(=O)c2ccccc2CS1(=O)=O	-2.86%
CCCS(=O)(=O)N1CCC(NC(=O)c2ccc(Cl)s2)CC1	9.9%
COCC(c1cccc(C(F)(F)F)c1)N(C)C(=O)c1cc(C)n[nH]1 (stereo not drawn)	2.68%
Cc1nn(C)c(C)c1CCC(=O)N1CCCC1Cn1cccn1 (stereo not drawn)	2.08%
CN(Cc1ccc(F)cc1)C(=O)NCc1nnc2n1CCCCC2	-6.08%
Cc1cc(CN2CCN(C(=O)NCc3nc(C)cs3)CC2)on1	0%
COCCOc1ccc(NC(=O)C2CC(=O)N(C)C2)cn1 (stereo not drawn)	6.46%
Cc1cnn(CC2CCCN2C(=O)CCc2nc3ccccc3[nH]2)c1 (stereo not drawn)	0.38%
CCN(CC)C(=O)c1ccc(-c2ccsc2)nc1C	-0.442%
